Compound activity: PubChem, National Center for Advancing Translational Sciences (NCATS)
Sampled rows, rich in hits. Any-hit rate of the full collection: about 5.1%.
Tau fibril FP: inhibitors of human tau fibril formation. P10636. K18 P301L tau heparin fibrillization, Alexa594 FP, 6 h. Potency, µM (top dose mostly 57.7 µM), for the others: at the top dose activity, negative = inhibition, actives largely listed as inhibitors. hit rate 0.39% among 280,000. AID 1468; further: potency means the concentration at half of the fitted maximal effect; nearly all actives have a fitted effect of over 55% in size
Target sequence (P10636 561-689 P618L limits assumed): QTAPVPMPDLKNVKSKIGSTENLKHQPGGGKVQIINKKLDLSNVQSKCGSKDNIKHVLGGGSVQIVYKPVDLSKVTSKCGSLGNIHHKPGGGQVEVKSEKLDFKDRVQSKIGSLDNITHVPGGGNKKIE
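Quantitative HTS format: compounds meet 15 uM recombinant K18 P301L tau and Alexa 594-tau tracer in 100 mM sodium acetate pH 7; 20 uM heparin triggers fibrillization at 37 C over 6 hr; FP gives the signal.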
PNC assembly inh: perinucleolar compartment assembly inhibition | hit rate 3.1% among 140,000 | activity change (PNC), negative = inhibition, % at 10 µM | PC3M PTB-GFP, PNC prevalence imaging, 16 h; stronger effect = lower value;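 active means readout at or below -70, meaning at least 70% loss of cells showing the perinucleolar compartment, a nuclear body marking cancer cells; inconclusive means readout between -30 and a set limit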;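 further: plate controls were DMSO wells for no effect and camptothecin positive control wells for full effect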
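PC3M cells stably expressing PTB-GFP, 750–1000 cells/well, treated 16 h at 37 °C with compound (23 nl of library stock), in duplicate. After paraformaldehyde fixation and Hoechst stain, imaged at 20x; PNC prevalence scored by image analysis.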
JMJD2E inh: inhibitors of human JMJD2E histone demethylase | JMJD2E catalytic domain, FDH-coupled NADH fluorescence (FDH is formaldehyde dehydrogenase) | hit rate 1.6% among 230,000 | Potency, µM (highest dose often 57.1 µM), without a hit: top-dose activity change, negative = inhibition, hits mostly inhibitors; active means well fitted inhibition curve with a large enough effect, not every such curve was filed as active; inconclusive means small, poorly fitted or top-dose-only effect, or another doubt; inactive means no such curve, though single readings can be large or run the other way;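 further: potency means the concentration at half of the fitted maximal effect; 0% = wells with enzyme and -100% = buffer wells without enzyme; nearly all actives have a fitted effect of over 50% in size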
Target sequence (B2RXH2 1-337 limits assumed): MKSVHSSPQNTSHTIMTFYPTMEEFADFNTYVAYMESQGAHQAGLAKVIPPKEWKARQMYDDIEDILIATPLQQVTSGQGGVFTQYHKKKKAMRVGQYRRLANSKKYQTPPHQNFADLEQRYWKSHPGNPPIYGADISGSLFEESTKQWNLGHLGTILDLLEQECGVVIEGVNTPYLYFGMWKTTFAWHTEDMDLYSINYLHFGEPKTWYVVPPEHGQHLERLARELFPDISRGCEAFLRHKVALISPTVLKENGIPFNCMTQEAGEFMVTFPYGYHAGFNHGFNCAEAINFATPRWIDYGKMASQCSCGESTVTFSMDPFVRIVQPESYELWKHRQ
Tau fibril ThT: tau fibrillization inhibition (ThT binding). AID 1460. P10636. hit rate 2.1% among 270,000. recombinant tau K18 P301L, heparin-induced fibrillization, ThT fluorescence. Potency, µM (highest dose often 57.4 µM), for inactives: top-dose activity, negative = inhibition, actives largely listed as inhibitors; further: potency means the concentration at half of the fitted maximal effect; nearly all actives have a fitted effect of over 55% in size
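Heparin-induced (20 uM) aggregation of recombinant human K18 P301L tau, 15 uM unlabeled with 0.24 uM labeled, pH 7 acetate buffer, 6 hr at 37 C with compound. Fibrils quantified by 30 uM ThT fluorescence after 1 hr ambient incubation.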
NPSR antagonist: antagonists of human neuropeptide S receptor cAMP signaling | Q6W5P4 | CHO-NPSR cells, cAMP TR-FRET, antagonist mode | Potency, µM (series often up to 38.3 µM), for the others: top-dose activity change, negative = inhibition, most hits filed as inhibitors | hit rate 1% among 220,000; further: potency means the concentration at half of the fitted maximal effect; nearly all actives have a fitted effect of over 50% in size
Tau fluor counter: counter-screen for tau fibril formation inhibitors; tau K18 P301L Alexa594 fluorescence, heparin fibrillization; hit rate 0.93% among 280,000; Potency, µM (highest dose often 57.7 µM), for the others: at the highest dose activity change, negative = decrease; AID 1463; further: potency means the concentration at half of the fitted maximal effect; nearly all actives have a fitted effect of over 55% in size
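Human tau K18 P301L (15 uM unlabeled, 0.24 uM Alexa 594-labeled) in 100 mM sodium acetate pH 7 with 20 uM heparin, 6 hr at 37 C. ThT 30 uM added, 1 hr ambient; Alexa 594 FP and total fluorescence read at 555/632 nm.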
Starred values were filed as active, the others as inactive; ? = inconclusive; . = no result given; [ ] = remark or other dose. Unless noted, the call rests on the fitted dose curve; in most records, active means well fitted curve in the direction sought with a large enough effect; inconclusive means small, poorly fitted or top-dose-only effect, or another doubt; inactive means no such curve, though single readings can be large; an effect the other way counts as inactive or inconclusive. Unless noted, on the % scale 0 is the no-effect control and ±100 the full control effect.

SMILES	Tau fibril FP	PNC assembly inh	JMJD2E inh	Tau fibril ThT	NPSR antagonist	Tau fluor counter
FC(F)(F)c1cccc(-c2nc3nc(Cl)c(Cl)nc3[nH]2)c1	2%	.	?	-11%	6.3µM*	-3%
CCOc1ccccc1CNC(=O)Cc1ccc(NC(=O)N2CCCCc3ccccc32)cc1	0%	.	.	-4%	.	9%
COc1cc(OC)cc(C(=O)Nc2cccnc2)c1	1%	.	0%	-8%	6%	-4%
O=C(CSc1n[nH]c(-c2ccccc2)n1)NCCCc1ccccc1	0%	.	.	-2%	.	-10%
COc1ccc(-c2nn(CCC(=O)O)cc2/C=C2\SC(N)=NC2=O)cc1	4%	35	-7%	-11%	9%	-2%
Cc1ccc2c(C)cc(=S)[nH]c2c1	1%	.	0%	-7%	-17%	-1%
COc1ccc2cc(/C=N/NC(=O)c3c(Cl)cnn3C)c(Cl)nc2c1	0%	-86*	?	-5%	2%	1%
CCCC(=O)N1c2ncnn2C2(CCCCC2)[C@@H]2CCCC[C@@H]21	4%	.	.	-2%	.	-2%
CN(C)CCCN(C(=O)c1sc2ccccc2c1Cl)c1nc2ccc(F)cc2s1	-11%	-94*	6%	-1%	-22%	-19%
O=C(Cn1cnc2nc3c(cc2c1=O)CCCC3)Nc1ccc(F)cc1Cl	-5%	.	.	9%	.	-4%
CCN1C(=O)/C(=c2\sc3nc(=O)c(Cc4ccccc4)nn3c2=O)c2ccccc21	-17%	.	-10%	20µM*	48%	-14%
COc1cccc2c1C(=O)c1c(O)c3c(c(O)c1C2=O)C[C@](O)(C(=O)CO)C[C@H]3O[C@@H]1C[C@H](N)[C@H](O)[C@H](C)O1	.	.	-9%[25.5 µM]	.	.	.
COc1ccccc1-c1cnnc(N/N=C/c2ccc(-c3cccc(Br)c3)o2)n1	0%	88	2%	3.5µM*	-19%	?
N#C/C(=C\c1ccc(N2CCOCC2)cc1)c1ccccc1	11%	-19	7%	?	1%	?
O=[N+]([O-])c1ccc(NC(=S)NCCc2ccccc2)cc1	?	-23	9%	?	-10%	13µM*[quencher]
COc1ccc(/C=C/C(=O)c2ccc(Cl)s2)cc1O	?	-11	-28%	7.9µM*	?	?
CN1CCN(C2=C(Cl)C(=O)N(Cc3ccccc3)C2=O)CC1	-4%	8	?	?	-4%[46.1 µM]	-1%
COC(=O)C1=C(c2ccccc2)c2ccccc2S(=O)(=O)N1CC(=O)Nc1ccc(OC)cc1OC	-7%	.	.	-5%	.	?
CCOc1ccc(-n2c(C)cc(/C=N/Nc3nc(C)cc(=O)[nH]3)c2C)cc1	-1%	.	?	?	25%	?
c1ccc(-c2nnc(-c3ccccn3)s2)nc1	16%	.	2.8µM*	?	-3%	1%
COc1ccccc1N1C(=O)CC(Nc2ccc(N3CCOCC3)cc2)C1=O (stereo not given)	-7%	-3	?	28µM*	?	-20%
COc1ccc(S(=O)(=O)Nc2cc(Sc3ncn[nH]3)c(O)c3ccccc23)cc1	16µM*	-28	?	7.1µM*	?	?
O=C(C1CC1)N1CCN(c2nc3ccc(F)cc3s2)CC1	-10%	.	.	-16%	.	-5%
CCOC(=O)c1ccc(N=C2C(=S)N(c3ccc(C(=O)OCC)cc3)C(=N)N2/N=C/c2ccccc2)cc1	14%	-86*	-18%	?	-17%	?
COc1ccccc1-c1c(-c2ccc(O)cc2O)n[nH]c1C(F)(F)F	1%	.	-30%	-6%	6%[7.67 µM]	8.9µM*[quencher]
